The text below walks through data of the supplement of paper PMC3414501.

The test system of assay [1] is S. cerevisiae SK1 pCDA2-eGFP (USY613), sporulating. The assay is described as follows: CDA2-GFP sporulation assay sensitivity score (z-score vs DMSO controls); higher = stronger inhibition of sporulation, active = hit call of the paper.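 Also: active if sensitivity score above 5.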
In assay [2] the test system is S. cerevisiae NKY1551 his4x/his4B, sporulating. Put plainly: HIS4 meiotic recombination assay sensitivity score (z-score vs DMSO controls); higher = stronger inhibition of sporulation/recombination, active = hit call of the paper.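 Also: active if sensitivity score above 5.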
Assay [3] deals with S. cerevisiae AD1-9 (efflux-pump deficient), vegetative growth in YPD. Put plainly: growth sensitivity score (doubling time z-score vs DMSO controls); higher = slower growth, strongly negative scores also mark growth inhibition (complete suppression), active = hit call of the paper. The essentials: (§1)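 Saccharomyces cerevisiae strains BY4741 and AD1-9 were seeded in rich medium in microtiter plates at an OD600 of 0.065. Compounds were added at a 1:100 dilution of DMSO stock. Optical density was read every 15 min for 24 hours on a Tecan GENios reader. Average doubling time was the time taken to reach a set generation point divided by generation number, and the growth sensitivity score was (compound mean − DMSO-control mean)/DMSO-control SD, using eight DMSO controls per experiment.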

The subject of assay [4] is S. cerevisiae BY4741 (wild-type), vegetative growth in YPD. Described as above. The essentials: as §1

The structures appear in SMILES notation. Where a name gives a salt, the structure may show the parent alone.

Regarding `O=C(O)COCCN1CCN([C@H](c2ccccc2)c2ccc(Cl)cc2)CC1` [Levocetirizine] (stock concentration (mM, diluted 1:100): 10.7), the “CDA2-GFP sporulation assay sensitivity score” value in assay [1] was -2.92 (inactive). Also, the “HIS4 meiotic recombination assay sensitivity score” value in assay [2] is -0.24 (inactive). Besides, the growth sensitivity score in assay [3] is -1.54 (inactive); in assay [4] it was -0.8 (inactive).
As for `CN(C)CCc1c[nH]c2ccc(Cn3cncn3)cc12` [Rizatriptan benzoate] (stock concentration (mM, diluted 1:100): 10), in assay [1], the “CDA2-GFP sporulation assay sensitivity score” value was -0.91 (inactive). For the same compound, the “HIS4 meiotic recombination assay sensitivity score” value in assay [2] was -0.35 (inactive). In addition, the growth sensitivity score was -1.17 (inactive) in assay [3] and -0.18 (inactive) in assay [4].
The like results for `CCOC(=O)O[C@]1(C(=O)OCCl)CC[C@H]2[C@@H]3CCC4=CC(=O)C=C[C@]4(C)[C@H]3[C@@H](O)C[C@@]21C` [Loteprednol etabonate] (stock concentration (mM, diluted 1:100): 10) were, in that order, 0 (inactive), -0.2 (inactive), 5.74 (active) and 0.91 (inactive).
On the same counts, the results for `COc1cc(C)c(Cc2cnc(N)nc2N)cc1OC` [Ormetoprim] (stock concentration (mM, diluted 1:100): 10) are 0.05 (inactive), -0.05 (inactive), -2.46 and -1.06 (inactive).
With `O=C(O[C@H]1[C@H](Oc2ccccc2COC(=O)C2(O)C=CCCC2=O)O[C@H](CO)[C@@H](O)[C@@H]1O)c1ccccc1` (some centres undefined) [Tremulacin] (stock concentration (mM, diluted 1:100): 10), the “CDA2-GFP sporulation assay sensitivity score” value in assay [1] was 3.04 (inactive). Further, the “HIS4 meiotic recombination assay sensitivity score” value in assay [2] was -1.23 (inactive). Also, the values for the growth sensitivity score in assay [3] and in assay [4] were -1.16 (inactive) and -0.72 (inactive), respectively.
On the same counts, the results for `CCOC(=O)C1=C(C)NC(C)=C(C(=O)OCC)C1c1ccccc1/C=C/C(=O)OC(C)(C)C` [Lacidipine] (stock concentration (mM, diluted 1:100): 10) are 6.44 (inactive), 0.32 (inactive), 10.2 (active) and -1.71 (inactive).
On the same counts, the results for `CN1CCN2c3ncccc3Cc3ccccc3C2C1` (centres undefined) [Mirtazapine] (stock concentration (mM, diluted 1:100): 10) are 12.7 (inactive), 3.31 (inactive), 2.89 (active) and -0.03 (inactive).
The like results for `CCC(=O)O[C@]1(C(=O)SCF)[C@H](C)C[C@H]2[C@@H]3C[C@H](F)C4=CC(=O)C=C[C@]4(C)[C@@]3(F)[C@@H](O)C[C@@]21C` [Fluticasone propionate] (stock concentration (mM, diluted 1:100): 10) were, in that order, -2.57 (inactive), -1.24 (inactive), -1.65 (inactive) and -0.58 (inactive).
In the case of `O=C1CC[C@@H](C(=O)N2CSC[C@H]2C(=O)O)N1` [Pidotimod] (stock concentration (mM, diluted 1:100): 10), the “CDA2-GFP sporulation assay sensitivity score” value in assay [1] is 0.46 (inactive). For the same compound, in assay [2], the “HIS4 meiotic recombination assay sensitivity score” value was -0.31 (inactive). The growth sensitivity score is 0.59 (inactive) in assay [3] and -1.4 (inactive) in assay [4].
Consider `CCC(=O)NS(=O)(=O)c1ccc(-c2c(-c3ccccc3)noc2C)cc1` [Parecoxib] (stock concentration (mM, diluted 1:100): 9.8), for which the “CDA2-GFP sporulation assay sensitivity score” value in assay [1] was 5.02 (inactive). For the same compound, the “HIS4 meiotic recombination assay sensitivity score” value in assay [2] was 0.05 (inactive). Also, the growth sensitivity score in assay [3] was 0.73 (inactive); in assay [4] it was -0.35 (inactive).
On the same counts, the results for `COC(=O)CCc1ccc(OCC(O)CNC(C)C)cc1` (centres undefined) [Esmolol hydrochloride] (stock concentration (mM, diluted 1:100): 9) are 0.86 (inactive), 0.23 (inactive), -2.29 and -0.5 (inactive).
With `O=C(CCCN1CCC(O)(c2ccc(Cl)cc2)CC1)c1ccc(F)cc1` [Haloperidol] (stock concentration (mM, diluted 1:100): 10), in assay [1], the “CDA2-GFP sporulation assay sensitivity score” value was 8.19 (active). Besides, the “HIS4 meiotic recombination assay sensitivity score” value in assay [2] was 7.67 (active). In addition, the growth sensitivity score in assay [3] is 22.7 (active); in assay [4], 5.41 (active).
With `CN1C(=O)CC[C@H]1c1cccnc1` [Cotinine] (stock concentration (mM, diluted 1:100): 10), in assay [1], the “CDA2-GFP sporulation assay sensitivity score” value is -0.11 (inactive). For the same compound, the “HIS4 meiotic recombination assay sensitivity score” value in assay [2] was -1.15 (inactive). In addition, the results for the growth sensitivity score in assay [3] and in assay [4] were 1.38 (inactive) and 0.49 (inactive), respectively.
The like results for `NC[C@H]1CC[C@H](C(=O)Oc2ccc(CCC(=O)O)cc2)CC1` [Cetraxate hydrochloride] (stock concentration (mM, diluted 1:100): 9) were, in that order, -0.06 (inactive), -0.39 (inactive), -0.24 (inactive) and 1.25 (inactive).
Turning to `C#C[C@]1(O)CC[C@H]2[C@@H]3CCc4cc(OC)ccc4[C@H]3CC[C@@]21C` [Mestranol] (stock concentration (mM, diluted 1:100): 10), the “CDA2-GFP sporulation assay sensitivity score” value in assay [1] is 4.85 (inactive). Moreover, the “HIS4 meiotic recombination assay sensitivity score” value in assay [2] is -0.79 (inactive). For the same compound, the growth sensitivity score is 3.53 (active) in assay [3] and 0.8 (inactive) in assay [4].
The like results for `Cc1nc2n(c(=O)c1CCN1CCC(c3noc4cc(F)ccc34)CC1)CCCC2` [Risperidone] (stock concentration (mM, diluted 1:100): 10) were, in that order, -0.4 (inactive), 1.75 (inactive), -2.71 and -0.68 (inactive).
